SMILES strings stand for the structures. Results filed as inconclusive are left out. Values without a mark were called inactive. The source made the active and inactive calls. Calls follow the shape of the dose curve; as a rule, active = well fitted curve in the direction sought with a large enough effect; inconclusive = small, poorly fitted or top-dose-only effect, or another doubt; inactive = no such curve, though single readings can be large; an effect the other way counts as inactive or inconclusive.

Test [1] deals with Rap guanine nucleotide exchange factor 3 (Homo sapiens) (UniProt O95398). In words: Confirmatory qHTS for agonist of cAMP-regulated guanine nucleotide exchange factor 3 (EPAC1) (AID 1645881).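 Also: EPAC1 catalysed release of BODIPY-GDP from Rap1B seen as fluorescence loss; 100% = effect of cAMP agonist control; nearly all actives have a fitted effect of over 75% in size.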 A general note: In qHTS, concentration-response curves come from the screen itself.
Test [2] deals with Rap guanine nucleotide exchange factor 4 (Homo sapiens) (UniProt Q8WZA2). In words: Confirmatory qHTS for agonist of cAMP-regulated guanine nucleotide exchange factor 4 (EPAC2) (AID 1645884).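 Also: nucleotide exchange releases bodipy-GDP from Rap1 and this lowers its fluorescence; % is scaled to controls: 0 for no effect and ±100 for the full control effect; nearly all actives have a fitted effect of over 65% in size.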
Test [3] shares this target. In words: Confirmatory qHTS for antagonist of cAMP-regulated guanine nucleotide exchange factor 4 (EPAC2) (AID 1645885). Also: nearly all actives have a fitted effect of over 25% in size. Also: potency is read from the fitted curve at half-maximal effect. As to activity change, negative = inhibition: % is scaled to controls: 0 for no effect and ±100 for the full control effect.
The target of test [4] is Rap guanine nucleotide exchange factor 3 (Homo sapiens) (UniProt O95398). In words: Counterscreen qHTS for antagonist of cAMP-regulated guanine nucleotide exchange factor 3 (EPAC1) (AID 1645888). Also: % of control where 0% means no effect. In a few lines: (§1)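 Measured: fluorescence of BODIPY-GDP bound to Rap1B, which falls as exchange proceeds. Conditions include 50 uM competing GDP, 5 and 30 min reads, and a later cAMP challenge for antagonist detection.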
Background: Counterscreens check selectivity or assay interference.

Test [5] has the same target. In words: Counterscreen qHTS for agonist of cAMP-regulated guanine nucleotide exchange factor 3 (EPAC1) (AID 1645889). Also: % of control where 0% means no effect; nearly all actives have a fitted effect of over 40% in size. An outline of the steps: as §1

Rap guanine nucleotide exchange factor 3 (Homo sapiens), sequence (O95398 whole entry, looked up): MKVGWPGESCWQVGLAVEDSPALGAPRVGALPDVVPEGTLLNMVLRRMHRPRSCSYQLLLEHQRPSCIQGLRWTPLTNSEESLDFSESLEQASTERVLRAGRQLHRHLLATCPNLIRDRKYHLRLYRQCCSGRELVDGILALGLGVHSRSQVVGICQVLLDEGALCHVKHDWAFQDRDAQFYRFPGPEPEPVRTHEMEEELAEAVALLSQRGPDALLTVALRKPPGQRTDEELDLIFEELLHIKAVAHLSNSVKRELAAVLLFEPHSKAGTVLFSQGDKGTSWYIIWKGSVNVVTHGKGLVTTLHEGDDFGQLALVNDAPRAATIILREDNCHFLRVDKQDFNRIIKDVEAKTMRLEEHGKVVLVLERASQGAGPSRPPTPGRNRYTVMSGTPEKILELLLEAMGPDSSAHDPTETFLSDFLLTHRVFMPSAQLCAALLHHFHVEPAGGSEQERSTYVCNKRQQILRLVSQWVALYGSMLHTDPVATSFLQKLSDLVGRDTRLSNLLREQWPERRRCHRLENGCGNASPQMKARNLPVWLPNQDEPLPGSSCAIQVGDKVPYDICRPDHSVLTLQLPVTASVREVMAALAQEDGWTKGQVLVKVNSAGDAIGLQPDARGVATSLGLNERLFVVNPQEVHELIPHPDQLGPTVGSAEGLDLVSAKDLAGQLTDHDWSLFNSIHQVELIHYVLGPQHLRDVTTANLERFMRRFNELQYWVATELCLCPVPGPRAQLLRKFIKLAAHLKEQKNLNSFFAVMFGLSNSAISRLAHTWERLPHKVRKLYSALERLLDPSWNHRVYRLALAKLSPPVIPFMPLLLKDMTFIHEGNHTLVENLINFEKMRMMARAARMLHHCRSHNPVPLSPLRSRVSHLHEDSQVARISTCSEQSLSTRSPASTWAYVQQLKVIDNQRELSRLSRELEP
Rap guanine nucleotide exchange factor 4 (Homo sapiens), sequence (Q8WZA2 whole entry, looked up): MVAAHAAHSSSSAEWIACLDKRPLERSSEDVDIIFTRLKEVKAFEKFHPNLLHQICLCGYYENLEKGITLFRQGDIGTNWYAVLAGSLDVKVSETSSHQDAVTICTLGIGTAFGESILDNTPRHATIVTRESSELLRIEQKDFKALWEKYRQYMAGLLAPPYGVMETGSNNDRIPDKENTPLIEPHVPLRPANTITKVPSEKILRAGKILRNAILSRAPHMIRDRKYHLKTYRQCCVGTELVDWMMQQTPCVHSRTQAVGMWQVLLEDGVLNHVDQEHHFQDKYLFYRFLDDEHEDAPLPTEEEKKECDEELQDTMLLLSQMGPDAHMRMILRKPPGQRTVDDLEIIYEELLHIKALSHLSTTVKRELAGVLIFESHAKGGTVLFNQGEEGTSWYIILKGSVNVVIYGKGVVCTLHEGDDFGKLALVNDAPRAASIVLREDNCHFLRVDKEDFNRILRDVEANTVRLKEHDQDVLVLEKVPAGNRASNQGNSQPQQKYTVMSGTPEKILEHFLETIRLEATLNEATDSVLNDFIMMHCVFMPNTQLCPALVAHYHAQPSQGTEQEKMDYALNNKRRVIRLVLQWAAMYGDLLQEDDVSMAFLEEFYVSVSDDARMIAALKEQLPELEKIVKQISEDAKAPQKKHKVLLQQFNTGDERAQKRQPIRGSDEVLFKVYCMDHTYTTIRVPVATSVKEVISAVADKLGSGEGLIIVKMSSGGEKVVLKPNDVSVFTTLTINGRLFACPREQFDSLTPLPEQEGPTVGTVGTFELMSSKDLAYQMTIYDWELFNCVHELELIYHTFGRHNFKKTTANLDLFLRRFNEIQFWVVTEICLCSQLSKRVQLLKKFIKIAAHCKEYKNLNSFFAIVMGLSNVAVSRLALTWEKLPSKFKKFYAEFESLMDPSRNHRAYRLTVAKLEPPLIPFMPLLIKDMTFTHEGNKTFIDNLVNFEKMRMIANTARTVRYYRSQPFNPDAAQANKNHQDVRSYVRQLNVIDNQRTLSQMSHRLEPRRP

Consider `Cc1cccc(S(=O)(=O)Nc2ccc(S(=O)(=O)Nc3nccs3)cc2)c1`, for which the Potency result in test [1], in test [2] and in test [4] was “inactive” in each case. For the same compound, in test [3], the Potency was 75.7 µM (active).
For the compound `Cc1cccc(C(=O)OCC(=O)c2ccc(CC(=O)N3CCOCC3)s2)c1C`, the Potency entry in test [1], in test [2], in test [3] and in test [4] was “inactive” each time.
Regarding `O=c1[nH]cc(N=Cc2cc(Cl)cc(Cl)c2O)c(=O)[nH]1`, the Potency result in test [1], in test [2], in test [3] and in test [4] was “inactive” each time.
As for `COc1cc(NC(=O)c2cccc([N+](=O)[O-])c2)ccc1NC(=O)c1ccco1`, the Potency result in test [1], in test [2], in test [3] and in test [4] was “inactive” in each case.
Turning to `CCCN(CC(=O)Nc1ccccc1OC)C(=O)c1cccc(S(=O)(=O)Nc2ccc(OC)cc2)c1`, the Potency entry in test [1], in test [2], in test [3] and in test [4] was “inactive” in each case.
Take `CCOc1ccc(N2C(=O)C3Sc4[nH]c(=O)sc4C(/C=C/c4ccccc4)C3C2=O)cc1` (stereo unspecified): the Potency result in test [1] and in test [3] was “inactive” each time. Moreover, in test [2], the activation is 4.64% [at 17.1 µM, percent relative to cAMP agonist control]. The activity change, negative = inhibition in test [4] was 18.3% [at 30.8 µM].
Consider `Cc1ccc(NC(=O)CC2S/C(=N/N=C3\CCCc4ccccc43)NC2=O)cc1` (stereo unspecified), for which the Potency entry in test [1] and in test [3] was “inactive” in each case. Moreover, in test [2], the activation was 0% [at 17.1 µM, percent relative to cAMP agonist control]. Also, the activity change, negative = inhibition in test [4] is -9.99% [at 30.8 µM].
For the compound `CN(C)S(=O)(=O)c1cccc(COC(=O)Cc2c(F)cccc2Cl)c1`, the Potency result in test [1], in test [2], in test [3] and in test [4] was “inactive” each time.
Turning to `CC1=NN(c2ccc(C)c(C)c2)C(=O)C1C(c1cccc(O)c1)C1C(=O)N(c2ccc(C)c(C)c2)N=C1C` (stereo unspecified), the Potency result in test [1] and in test [3] was “inactive” in each case. Also, the activation in test [2] is 7.48% [at 17.1 µM, percent relative to cAMP agonist control]. Moreover, the activity change, negative = inhibition in test [4] is 19.9% [at 30.8 µM].
As for `C/C=C/COC(=O)c1[nH]c2c(c1C)C(=O)CC(c1ccco1)C2` (stereo unspecified), the Potency entry in test [1], in test [2], in test [3] and in test [4] was “inactive” throughout.
On to `COc1cn(-c2ccccc2)nc1C(=O)Nc1ccc(C)cc1Cl`, for which the Potency result in test [1], in test [2] and in test [4] was “inactive” each time. For the same compound, the Potency in test [3] was 95.3 µM (active).
On to `CCn1c2c(c3cc(Cl)ccc31)CCCC2=O`, for which the Potency result in test [1], in test [2], in test [3] and in test [4] was “inactive” throughout.
`COc1ccc(C(=O)NC2(C(F)(F)F)NC(=O)N(CCCc3ccccc3)C2=O)c(OC)c1OC` (stereo unspecified): the Potency result in test [1] and in test [3] was “inactive” in each case. For the same compound, the activation in test [2] is 12.9% [at 17.1 µM, percent relative to cAMP agonist control]. The activity change, negative = inhibition in test [4] is -10.8% [at 30.8 µM].
Turning to `CCOC(=O)Cc1cc(=O)n2[nH]c(-c3ccccc3)c(-c3ccccc3)c2n1`, the Potency result in test [1], in test [2], in test [3] and in test [4] was “inactive” throughout.
On to `CC(NS(=O)(=O)OCC(Cl)(Cl)Cl)c1ccc(Br)cc1` (stereo unspecified), for which the Potency entry in test [1], in test [2], in test [3] and in test [4] was “inactive” in each case.
Take `Nc1c2c(=O)[nH]c(O)cc2nn1-c1ccccc1`: the Potency result in test [1], in test [2], in test [3] and in test [4] was “inactive” each time.
For the compound `Cc1ccc(/C=C(\C#N)C(=O)Nc2cccc3ncccc23)o1`, the Potency result in test [1], in test [2], in test [3] and in test [4] was “inactive” each time.
Regarding `Cc1ccc(-c2nc(-c3cc4cccc(OCc5ccc(F)cc5)c4oc3=O)no2)cc1`, the Potency entry in test [1], in test [2], in test [3] and in test [4] was “inactive” each time.
Consider `O=S(=O)(Nc1nc2ccc(Cl)cc2s1)c1cccs1`, for which the Potency entry in test [1] and in test [3] was “inactive” in each case. Further, the activation in test [2] was 0% [at 17.1 µM, percent relative to cAMP agonist control]. For the same compound, the activity change, negative = inhibition in test [4] was -17.1% [at 30.8 µM].
`Cc1cc(SCC(=O)c2ccc(O)c(O)c2)n2nc(C)c(-c3ccccc3)c2n1`: the Potency result in test [1], in test [2], in test [3] and in test [4] was “inactive” throughout.
Take `COc1ccc(Cl)cc1NC(=O)c1c(NCc2ccc(C)o2)sc2c1CCCCC2`: the Potency result in test [1], in test [2], in test [3] and in test [4] was “inactive” each time.
On to `N#Cc1c(-c2ccc(F)cc2)cc(-c2ccccc2)nc1SCC(=O)NCC(=O)O`, for which the Potency result in test [1], in test [2], in test [4] and in test [5] was “inactive” each time. In test [3], the outcome was “inactive [at 12.7 µM]”.
Consider `Nc1ccc(SC(F)(F)F)cc1C(=O)c1ccccc1`, for which the Potency result in test [1] and in test [3] was “inactive” throughout. The activation in test [2] was -2.87% [at 17.1 µM, percent relative to cAMP agonist control]; in test [5] it was 5.87% [at 30.8 µM]. For the same compound, in test [4], the activity change, negative = inhibition is -9.64% [at 30.8 µM].
For `CN(CCOc1ccc(Br)cc1)C(=O)CNC(=O)c1ccc2ccccc2c1`, the Potency entry in test [1] and in test [3] was “inactive” in each case. Further, the activation in test [2] was 0.226% [at 17.1 µM, percent relative to cAMP agonist control]. The activity change, negative = inhibition in test [4] is -17.3% [at 30.8 µM].
For `Cc1ccc(C)c(OC(C)C(=O)Nc2ccc(S(=O)(=O)Nc3nccs3)cc2)c1` (stereo unspecified), the Potency entry in test [1], in test [2] and in test [4] was “inactive” throughout. The Potency in test [3] was 33.8 µM (active).
Regarding `CCOC(=O)C1=C(C)NC(C)=C(C(=O)OCC)C1c1cccc([N+](=O)[O-])c1`, the Potency result in test [1] and in test [3] was “inactive” throughout. In test [2], the activation was 8.4% [at 17.1 µM, percent relative to cAMP agonist control]. Also, the activity change, negative = inhibition in test [4] was 3.16% [at 30.8 µM].

The values above are taken from PubChem BioAssay (NCATS).
